Screening results (PubChem BioAssay)
Rows were chosen to be rich in hits. Some 2.9% of all compounds tested hit in one or more screens of this group.
EBNA-1 inh: blocks EBNA-1 binding to DNA. EBNA-1 DNA binding, fluorescence polarization. inhibition, % at 14.8 µM. AID 1950. 0.34% of 300,000 active; in the data active = inhibition above about 28%
PAFAH1B2 FP inh: inhibitors of human PAFAH1B2 | P68402 | AID 492953 | recombinant PAFAH1B2, FP-rhodamine activity probe, fluorescence polarization | 1.2% of 340,000 active | inhibition, % at 3.39 µM;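 active = inhibition above the mean of all tested compounds plus 3 SD, cut at about 24% in these data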;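 also: 0% = enzyme with DMSO and 100% = wells lacking PAFAH1B2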
Target sequence (P68402 whole entry, looked up): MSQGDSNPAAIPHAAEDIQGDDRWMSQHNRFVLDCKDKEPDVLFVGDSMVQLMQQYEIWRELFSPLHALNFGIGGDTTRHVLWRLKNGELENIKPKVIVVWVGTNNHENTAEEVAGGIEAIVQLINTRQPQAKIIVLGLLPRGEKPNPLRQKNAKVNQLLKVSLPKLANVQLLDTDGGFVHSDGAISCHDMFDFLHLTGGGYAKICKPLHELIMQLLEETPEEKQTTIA
PAFAH1B3 FP inh: inhibitors of human PAFAH1B3; recombinant PAFAH1B3, FP-rhodamine probe, fluorescence polarization; 0.28% of 340,000 active; inhibition, % at 3.39 µM; Q15102;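 active = inhibition above the screen-wide average of all tested compounds plus 3 SD, cut at about 25% in these data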;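 also: 0% = enzyme with DMSO only and 100% = wells lacking PAFAH1B3 protein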
PAFAH2 inh: PAFAH2 (human) inhibition. Q99487. recombinant PAFAH2, FP-rhodamine activity probe, fluorescence polarization. inhibition, % at 3.39 µM. 0.99% of 340,000 active;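 active = inhibition above the mean over all tested compounds plus 3 SD, cut at about 30% in these data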;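 also: inhibitors block probe labeling of enzyme so polarization drops; 0% = enzyme with DMSO and 100% = wells lacking PAFAH2 protein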
ZTA DNA inh: ZTA (EBV) inhibition in EBNA-1 counter-screen. P03206. ZTA-DNA binding, fluorescence polarization. inhibition, % at 11 µM. 0.15% of 320,000 active. AID 2234; in the data active = inhibition above about 33%
Target sequence (P03206 whole entry, looked up): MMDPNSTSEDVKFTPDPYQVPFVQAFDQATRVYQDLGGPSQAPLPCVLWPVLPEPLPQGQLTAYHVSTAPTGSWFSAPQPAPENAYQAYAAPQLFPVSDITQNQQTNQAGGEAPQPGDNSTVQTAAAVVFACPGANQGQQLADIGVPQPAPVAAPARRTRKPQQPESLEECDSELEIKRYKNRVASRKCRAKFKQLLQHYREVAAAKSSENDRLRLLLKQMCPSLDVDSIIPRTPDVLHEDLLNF
rCAG binder: molecules binding r(CAG) RNA repeats | r(CAG) RNA repeat, TO-PRO-1 dye displacement fluorescence | inhibition, % at 3 µM | 1.3% of 370,000 active | AID 651821;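 active = inhibition above the plate cutoff, the mean of all test compounds on that plate plus 3 SD, cut at about 35% in these data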;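 also: 0% = DMSO alone and 100% = 100 µM mitoxantrone as full dye displacement; higher means more dye released from RNA so lower well fluorescence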
Numbers without * were called inactive; / = no result shown; + = active, no number.

SMILES	EBNA-1 inh	PAFAH1B2 FP inh	PAFAH1B3 FP inh	PAFAH2 inh	ZTA DNA inh	rCAG binder
CC(=O)NCCC(=O)Nc1ncc(S(=O)(=O)c2ccc([N+](=O)[O-])cc2)s1	2	26*	7	5	-7	3
COc1ccc(-c2[nH]c(-c3ccc(SC)cc3)nc2SCC(=O)Nc2nccs2)cc1	1	27*	25	-21	-19	21
CCCc1cc(=O)[nH]c(SCC(=O)N2CCc3ccccc3C2)n1	/	4	-2	-2	-25	4
C=CCN1[C@H](C#N)[C@@H](c2ccc(C#Cc3ccccc3OC)cc2)[C@H]1CO	/	/	/	/	/	7
O=S(=O)(O)c1cccc2c(N=Nc3ccc(O)c4ncccc34)cccc12	27	41*	64*	66*	28	/
O=C(COC(=O)c1ccc([N+](=O)[O-])s1)NC(=O)NCc1ccccc1	-19	8	30*	40*	2	2
O=C(COC(=O)c1ccc2c(c1Cl)C(=O)c1ccccc1C2=O)NC1CCCCC1	-4	-5	3	44*	-1	4
Cc1c(C)c2c(OCC(=O)N3CCC(C(N)=O)CC3)cc3c(c2oc1=O)CCC(C)(C)O3	-9	-4	9	75*	-12	-1
Cc1ccc(C(=O)O)cc1NC(=O)CSc1nnc(-c2ccccc2F)n1C1CCCCC1	/	26*	9	6	/	26
CCc1ccc(/C=C2\SC(=S)N(CCCC(=O)Nc3ccccc3C(=O)O)C2=O)cc1	6	55*	-2	31*	7	8
NC1=NC(=O)/C(=C/c2cn(CCC(=O)O)nc2-c2ccc(F)cc2)S1	-2	48*	8	4	1	5
COc1cc(/C=C(\C#N)c2nc3ccc(C)cc3[nH]2)cc([N+](=O)[O-])c1O	/	33*	21	38*	/	63*
Cc1ccc(-c2nc(CSCC(=O)N3CCN(c4ccccn4)CC3)c(C)o2)cc1	5	25*	3	3	1	1
COC(=O)C1=C(C)N(Cc2ccc(C(F)(F)F)cc2)C(=NCc2ccc(OC)cc2)NC1c1ccccc1 (stereo unspecified)	/	/	/	/	/	9
CCCNC(=O)c1ccc2c(=O)c(O)c(-c3ccc(Cl)c([N+](=O)[O-])c3)[nH]c2c1	7	38*	50*	43*	18	15
CCOC(=O)N1CCC2(CC1)C(C#N)=C(N)Oc1n[nH]c(CSc3ccc(C)cc3)c12	4	27*	3	2	-1	13
COc1ccccc1CNC(=O)COC(=O)c1cc(C)nc2ccccc12	/	5	4	-3	/	1
Cc1ccccc1Cn1cc(COC(=O)NCCc2ccccc2)nn1	/	/	/	/	/	0
CCN1C(=O)/C(=C/C=C2\N(CC)c3cc(S(=O)(=O)N(C)C)ccc3N2c2ccccc2)SC1=S	-5	151*	+	-59	-13	-1
C=CCN1[C@H](CC(C)C)COc2cccc(F)c2S1(=O)=O	/	/	/	/	/	2
O=C(COC(=O)c1nc(Cl)ccc1Cl)Nc1ccc(Cl)cn1	/	-3	1	0	-4	5
CC(C)c1ccc(C(CC(=O)c2ccc(Cl)cc2)C(=O)O)cc1 (stereo unspecified)	3	38*	-2	-14	-4	45*
O=C(Nc1ccccc1)Nc1c(-c2ccccc2)nc2ncccn12	/	/	/	/	/	2
CC(C)NC(=S)N/N=C1\CCCCC1C1CCCCC1 (stereo unspecified)	-2	29*	7	5	-2	-8
NC1=NC(=O)/C(=C/c2cn(CCC(=O)O)nc2-c2ccc(Cl)cc2)S1	-2	50*	6	5	-6	10
SMILES	EBNA-1 inh	PAFAH1B2 FP inh	PAFAH1B3 FP inh	PAFAH2 inh	ZTA DNA inh	rCAG binder
O=C(O)c1cc(NS(=O)(=O)c2ccc3ccccc3c2)ccc1O	3	48*	5	21	9	13
O=C(Nc1c(-c2ccc(F)cc2)nc2ncccn12)c1ccc(F)cc1	/	/	/	/	/	1
CC(COc1cccc(OC(F)(F)F)c1)CN1CCC(C(O)(c2ccccc2)c2ccccc2)CC1 (stereo unspecified)	/	/	/	/	/	0
COc1ccc(S(=O)(=O)NC(=O)C2(C)CCN2C(=O)Cc2cc(C)cc(C)c2)cc1 (stereo unspecified)	/	/	/	/	/	11
C=CCSc1nnc(NC(=O)CSc2nc(CCC)cc(=O)[nH]2)s1	-14	-2	7	6	-2	15
O=C(c1ccoc1)N1CCN(c2cc(-c3cccc(F)c3)nc3cc(-c4cccc(Cl)c4)nn23)CC1	/	/	/	/	/	6
O=C(O)c1[nH]c2ccccc2c1NS(=O)(=O)c1ccc(F)cc1	-13	24*	-1	3	-10	11
Cc1ccc(SCC(=O)OCC(=O)NCCCc2ccccc2)cc1	2	55*	3	3	7	-11
Cc1ccc(NC(=O)COC(=O)CN2C(=O)C3CCCCC3C2=O)cc1S(=O)(=O)N1CCOCC1 (stereo unspecified)	1	4	2	7	-20	3
O=S(=O)(c1ccc(Br)cc1)N1CCN=C1SCc1cccnc1	-3	25*	4	3	0	-2
CN(CCO)c1ccc2c(c1)Oc1ccccc1CN(Cc1cn(Cc3ccccc3C(F)(F)F)nn1)S2(=O)=O	/	/	/	/	/	6
CCc1cccc2c(C(=O)C(F)(F)F)cn(CC(=O)N3CCOCC3)c12	4	-5	3	1	-3	-6
CCOC(=O)CCCCC(=O)c1[nH]c(=O)[nH]c1CSc1nc2ccccc2[nH]1	-5	25*	24	27	-25	-2
Cc1ccc(CN2C(C(=O)NC3CCCC3)CSCCS2(=O)=O)cc1 (stereo unspecified)	/	/	/	/	/	1
Cc1ccc(-c2nn(-c3ccccc3)cc2C2CC(c3cccs3)=NN2C(=O)CCCC(=O)O)cc1 (stereo unspecified)	3	8	5	1	20	9
CCc1ccc(C(=O)NNC(=O)CN2C(=O)NC(CC)(c3ccccc3)C2=O)cc1 (stereo unspecified)	4	5	5	-6	6	0
O=C(CCN1C(=O)/C(=C/c2ccccc2F)SC1=S)N[C@@H](CO)Cc1ccccc1	-3	38*	1	3	11	0
COc1ccc(S[C@]2(C(=O)N3CCCC3)CC(=O)N(P(=O)(OC)OC)[C@@H]2c2ccc(OC)cc2)cc1	/	/	/	/	/	2
CCn1c(CSc2nnc(-c3cccnc3)n2-c2ccccc2C)nc2cc(C(=O)O)ccc21	124*	/	/	/	+	/
O=C1NC[C@H](c2ccccc2)OC(=O)[C@@H](Cc2ccc(F)cc2)C/C=C\C[C@H]1CC(=O)N(CCO)Cc1ccccc1	/	16	11	3	/	-1
